Most compounds without a hit are left out; they make up all but 6.9% or so of the library.
Vif-A3G inh – qHTS for Inhibitors of Vif-A3G Interactions: qHTS | DNA dC->dU-editing enzyme APOBEC-3G (Homo sapiens), Q9HC16 | HeLa A3G-eYFP + Vif (tagged APOBEC3G with the HIV-1 protein that degrades it), YFP fluorescence, overnight | Potency, µM (highest dose often 46.1 µM), for the others: top-dose activity, negative = active, hits mostly inhibitors | hit rate 0.076% among 410,000 | AID 602310, 2012; also: potency is read from the fitted curve at half-maximal effect; % is scaled to controls: 0 for no effect and ±100 for the full control effect; nearly all actives have a fitted effect of over 60% in size
Target sequence (Q9HC16 whole entry, looked up): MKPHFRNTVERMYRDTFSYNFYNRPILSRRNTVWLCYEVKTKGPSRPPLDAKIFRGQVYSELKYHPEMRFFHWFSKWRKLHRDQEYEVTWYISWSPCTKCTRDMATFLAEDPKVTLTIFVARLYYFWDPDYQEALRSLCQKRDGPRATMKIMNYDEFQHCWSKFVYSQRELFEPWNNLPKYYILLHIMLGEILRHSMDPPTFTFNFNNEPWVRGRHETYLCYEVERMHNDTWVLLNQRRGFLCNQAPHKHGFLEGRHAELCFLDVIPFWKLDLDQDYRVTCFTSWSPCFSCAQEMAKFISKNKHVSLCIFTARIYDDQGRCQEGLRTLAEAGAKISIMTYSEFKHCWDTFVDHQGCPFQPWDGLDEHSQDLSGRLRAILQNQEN
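HeLa cells stably expressing Vif and C-terminally eYFP-tagged A3G, seeded overnight at 37 deg C, then exposed to compound by pintool overnight at 37 deg C. Rise in yellow fluorescence (Ex 488/Em 500-530, Acumen) marks blocked Vif-driven A3G degradation.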
IL-1B inflam inh – qHTS for Inhibitors of Inflammasome Signaling: IL-1-beta AlphaLISA Primary Screen; hit rate 4.7% among 360,000; THP-1 LPS/ATP IL-1B secretion, AlphaLISA, 16 h; active compounds read low; activity change, % at 57.5 µM; AID 743279, 2014; in the data active = activity change below about -50%; inconclusive = mostly about -30% to -49%; also: % is scaled to controls: 0 for no effect and ±100 for the full control effect
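Secreted IL-1B measured by AlphaLISA bead assay after 16 h compound exposure of THP-1 cells; compounds (final up to 57.5 uM) added 1 h before LPS (250 ng/mL) and ATP (1.25 mM) stimulation; lower signal means less secretion.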
SW480 rerep – A quantitative high throughput screen for small molecules that induce DNA re-replication in SW480 colon adenocarcinoma cells. AID 624297, 2012. hit rate 1.8% among 340,000. SW480 DNA re-replication, Hoechst DNA content imaging, 48 h. Potency, µM (series often up to 46.1 µM), for inactives: at the highest dose re-replication activation, actives largely listed as activators; also: potency is read from the fitted curve at half-maximal effect; % of control where 0% means no effect; nearly all actives have a fitted effect of over 55% in size
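Per well, 250 cells were exposed to pinned compound for 48 hr. Nuclear DNA was visualised with Hoechst (40 min, 37 C) and total object intensity recorded by fluorescence scanning.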
Giardia killer – Small Molecules that selectively kill Giardia lamblia: qHTS | hit rate 0.15% among 340,000 | AID 540267, 2011 | activity change, % at 7.66 µM, hits read low | Giardia lamblia trophozoite viability; in the data active = activity change below about -80%; inconclusive = between about -30% and that limit;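 also: parasites exposed to compound for two days anaerobically before the ATP read; % is scaled to controls: 0 for no effect and ±100 for the full control effect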
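Trophozoite viability was measured as ATP-dependent luminescence, read 15-30 min after reagent addition. Before that, parasites at 100 cells/well were exposed to compounds for 48 h, anaerobically, at 37 deg C.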
MCF10A rerep – A quantitative high throughput screen for small molecules that induce DNA re-replication in MCF 10a normal breast cells; MCF 10A DNA re-replication, Hoechst nuclear intensity, 48 h; Potency, µM (doses to about 46.1 µM), without a hit: at the top dose activity, positive = re-replication, usual class: activators; hit rate 2.9% among 350,000; also: potency is read from the fitted curve at half-maximal effect; % of control where 0% means no effect; nearly all actives have a fitted effect of over 50% in size
Vif-A3F inh – qHTS for Inhibitors of Vif-A3F Interactions: qHTS. HeLa A3F-eYFP + Vif (tagged APOBEC3F with the HIV-1 protein that degrades it), YFP fluorescence increase. Potency, µM (highest dose often 46.1 µM), inactives show top-dose activity, negative = active. hit rate 0.2% among 390,000; also: potency is read from the fitted curve at half-maximal effect; % of control where 0% means no effect; nearly all actives have a fitted effect of over 65% in size
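Fluorescence increase (Ex 488/Em 500-530) after overnight compound treatment at 37 deg C flags inhibition of Vif-driven A3F-eYFP loss in stable HeLa A3F-eYFP/Vif cells seeded overnight beforehand.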
The depositor's hits bear a star. Unless noted, calls follow the shape of the dose curve; as a rule, active = well fitted curve in the direction sought with a large enough effect; inconclusive = small, poorly fitted or top-dose-only effect, or another doubt; inactive = no such curve, though single readings can be large; an effect the other way counts as inactive or inconclusive.

How did C=CCn1c(SCC(=O)N(C)C2CCS(=O)(=O)C2)nc2ccccc2c1=O (centres undefined) do in these assays?
Vif-A3G inh: 1%; IL-1B inflam inh: -4; SW480 rerep: 7%; Giardia killer: -2; MCF10A rerep: -7%; Vif-A3F inh: -8%

What do the screens show for `Cc1ccc2cccc(NC(=O)C(C)Oc3ccc(Cl)cc3Cl)c2n1` (centres undefined)?
Vif-A3G inh: 0%; Vif-A3F inh: 1%

What do the screens show for `NC(Cc1ccc(Cl)cc1)c1csc(Nc2cc(NCCCO)ncn2)n1` (centres undefined)?
Vif-A3G inh: -10%; IL-1B inflam inh: -60*

How did COC(=O)c1cc(C(=O)N2CCN(c3ccccc3OC)CC2)cc([N+](=O)[O-])c1 do in these assays?
Vif-A3G inh: inconclusive; IL-1B inflam inh: -19; SW480 rerep: 2.1µM*; Giardia killer: 19; MCF10A rerep: 1.2µM*; Vif-A3F inh: 1%

Results for Cn1c(C=O)c(C#Cc2ccccc2)c2ccccc21 ?
Vif-A3G inh: -12%; IL-1B inflam inh: 49; SW480 rerep: inconclusive; Giardia killer: -10; MCF10A rerep: 8.2µM*; Vif-A3F inh: -7%

What do the screens show for `CC(SC(=S)N(C)Cc1cccs1)C(=O)O` (centres undefined)?
Vif-A3G inh: 10%; IL-1B inflam inh: 6; SW480 rerep: 3%; Giardia killer: 0; MCF10A rerep: -1%; Vif-A3F inh: 0%

Results for O=C(OCC(=O)N1CCN(C(=O)c2ccco2)CC1)c1cn(-c2ccccc2)nc1-c1ccccc1 ?
Vif-A3G inh: 0%; IL-1B inflam inh: -62*; SW480 rerep: 2%; Giardia killer: 7; MCF10A rerep: -3%; Vif-A3F inh: 1%

What do the screens show for `COc1ccc(/C=C2\CCC(C3CCCC3)C2=O)cc1Cn1cccn1` (centres undefined)?
Vif-A3G inh: -3%; IL-1B inflam inh: -80*; SW480 rerep: 29%; Giardia killer: 0; MCF10A rerep: 54%; Vif-A3F inh: -4%

What do the screens show for `Cc1ccc(NC(=O)C2CCN(S(=O)(=O)c3ccc4[nH]c(=O)ccc4c3)CC2)cc1C`?
Vif-A3G inh: -11%; Vif-A3F inh: -3%

Results for O=C(Nc1ccccc1)c1nn(-c2ccccc2)c(=O)cc1C(F)(F)F ?
Vif-A3G inh: -8%; IL-1B inflam inh: 15; SW480 rerep: -5%; Giardia killer: -3; MCF10A rerep: -1%; Vif-A3F inh: inconclusive

Results for OCCOCCn1c(C(CO)Nc2nc(-c3cccc(Br)c3)cs2)nc2ccccc21 (centres undefined) ?
Vif-A3G inh: inconclusive; IL-1B inflam inh: -23; SW480 rerep: -1%; Giardia killer: 2; MCF10A rerep: inconclusive; Vif-A3F inh: 8%

How did O=C(C1CCC(CNc2nc(=S)[nH]c3ccccc23)CC1)N1CCN(c2ccc(F)cc2)CC1 (centres undefined) do in these assays?
Vif-A3G inh: 3%; IL-1B inflam inh: -72*; SW480 rerep: inconclusive; Giardia killer: 6; MCF10A rerep: inconclusive; Vif-A3F inh: 2%

What do the screens show for `NC(=O)c1ccc(N=Cc2ccc([N+](=O)[O-])s2)cc1`?
Vif-A3G inh: -12%; IL-1B inflam inh: -108*; SW480 rerep: 3.3µM*; Giardia killer: -14; MCF10A rerep: 15µM*; Vif-A3F inh: 2%

What do the screens show for `Cc1nn(Cc2c(F)c(F)c(F)c(F)c2F)c(C)c1NC(=O)c1ccc(COc2ccc(Cl)cc2Cl)o1`?
Vif-A3G inh: -6%; IL-1B inflam inh: -63*; SW480 rerep: inconclusive; Giardia killer: 11; MCF10A rerep: inconclusive; Vif-A3F inh: 1%

What do the screens show for `Cc1ccc2nc(NC(=O)C3CCN(c4ncnc5sc(C)c(C)c45)CC3)sc2c1`?
Vif-A3G inh: 0%; IL-1B inflam inh: 6; SW480 rerep: 23%; Giardia killer: 23; MCF10A rerep: 23µM*; Vif-A3F inh: -24%

How did CCOCCCn1c(C)nc2c(c1=O)c1nc3ccccc3nc1n2CCC1=CCCCC1 do in these assays?
Vif-A3G inh: -2%; IL-1B inflam inh: -73*; SW480 rerep: inconclusive; Giardia killer: 4; MCF10A rerep: inconclusive; Vif-A3F inh: inconclusive

What do the screens show for `Cn1c(-c2ccc(C=O)s2)nc2c3ccccc3c3ccccc3c21`?
Vif-A3G inh: 1%; IL-1B inflam inh: 21; SW480 rerep: inconclusive; Giardia killer: 30; MCF10A rerep: 10µM*; Vif-A3F inh: inconclusive

Results for CNCCOc1ccccc1C(C)(C)C ?
Vif-A3G inh: 0%; IL-1B inflam inh: 3; SW480 rerep: -3%; Giardia killer: -2; MCF10A rerep: 3%; Vif-A3F inh: -1%

Results for CCOC(=O)CSc1ccc(-c2nc3cc(C)c(C)cc3[nH]2)cn1 ?
Vif-A3G inh: -2%; IL-1B inflam inh: -12; SW480 rerep: -7%; Giardia killer: -21; MCF10A rerep: 1%; Vif-A3F inh: 1%

How did c1ccc(COc2ccc(OCCCCN3CCCCC3)cc2)cc1 do in these assays?
Vif-A3G inh: 1%; IL-1B inflam inh: -58*; SW480 rerep: -1%; Giardia killer: -1; MCF10A rerep: 26%; Vif-A3F inh: 4%

How did Cn1cc(C(=O)N/N=C/C(Br)=C/c2ccccc2)ccc1=O do in these assays?
Vif-A3G inh: inconclusive; IL-1B inflam inh: inconclusive; SW480 rerep: inconclusive; Giardia killer: 9; MCF10A rerep: 26µM*; Vif-A3F inh: inconclusive

Results for COc1cc(N=Nc2ccccc2C(=O)O)ccc1O ?
Vif-A3G inh: -5%; IL-1B inflam inh: 30; SW480 rerep: 1%; Giardia killer: -27; MCF10A rerep: 18µM*; Vif-A3F inh: 7%

How did Cc1ccc(CSC2=Nc3ccccc3C3=NC(CCC(=O)NC4CCCCC4)C(=O)N23)cc1 (centres undefined) do in these assays?
Vif-A3G inh: 0%; Vif-A3F inh: -3%

How did COc1ccc(C2C3(C#N)C(N)=NC(OC)(OC)C23C#N)cc1 (centres undefined) do in these assays?
Vif-A3G inh: 1%; IL-1B inflam inh: -92*; SW480 rerep: 3%; Giardia killer: -17; MCF10A rerep: 11%; Vif-A3F inh: -15%

How did Cc1cc(C)cc(NC(=O)C2C3C=CC4(O3)C2C(=O)N(CCN2CCCCC2)C4C(=O)NC2CCCCC2)c1 (centres undefined) do in these assays?
Vif-A3G inh: 2%; IL-1B inflam inh: -11; SW480 rerep: -3%; Giardia killer: 0; MCF10A rerep: 0%; Vif-A3F inh: 7%
